In the library only some 6% were active in any assay of this set; here they are far more common.
Sfp inh = qHTS Assay for Inhibitors of Bacillus subtilis Sfp phosphopantetheinyl transferase (PPTase); 4'-phosphopantetheinyl transferase ffp (Bacillus subtilis), Q9F4F7; hit rate 3.5% among 310,000; Biochemical Sfp PPTase activity, qHTS; Potency, µM, for inactives: largest response in the series, negative = inhibition, hits mostly inhibitors;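 note: the enzyme is Sfp with the accession as filed and its product quenches rhodamine fluorescence; 0% = enzyme reaction without inhibitor and -100% = no enzyme wells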
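Compounds were incubated with enzyme (final 15 nM) for 15 min at room temperature before substrate addition started the reaction. Fluorescence at 525 nm excitation, 598 nm emission was recorded immediately and after 30 minutes.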
Tau ThT inhib = qHTS for Inhibitors of Tau Fibril Formation, Thioflavin T Binding; AID 1460, 2008; recombinant tau K18 P301L, heparin-induced fibrillization, ThT fluorescence; hit rate 2.1% among 270,000; Potency, µM (doses to about 57.4 µM), for inactives: at the highest dose activity, negative = inhibition, hits mostly inhibitors; Microtubule-associated protein tau (Homo sapiens), P10636; note: nearly all actives have a fitted effect of over 55% in size
Target sequence (P10636 561-689 P618L limits assumed): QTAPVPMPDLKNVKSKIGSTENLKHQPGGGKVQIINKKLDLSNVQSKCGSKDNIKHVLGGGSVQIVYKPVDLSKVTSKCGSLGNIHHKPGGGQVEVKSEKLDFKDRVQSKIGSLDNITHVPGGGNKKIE
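K18 P301L tau (15 uM + 0.24 uM Alexa 594-tagged), heparin 20 uM, NaOAc pH 7, 6 h 37 C; ThT 30 uM, 1 h RT, ex 450/em 510 nm.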
PLK1 PBD inh = qHTS for Inhibitors of PLK1-PDB (polo-like kinase 1 - polo-box domain): Primary Screen. Serine/threonine-protein kinase PLK1 (Homo sapiens), P53350. Plk1 PBD binding of FITC phosphopeptide, fluorescence polarization. Potency, µM, inactives show max response, negative = inhibition, most hits filed as inhibitors. hit rate 2.8% among 360,000; note: series mostly up to about 57 µM; nearly all actives have a fitted effect of over 65% in size
Tau FP inhib = qHTS for Inhibitors of Tau Fibril Formation, Fluorescence Polarization; Microtubule-associated protein tau (Homo sapiens), P10636; K18 P301L tau heparin fibrillization, Alexa594 FP, 6 h; Potency, µM (doses to about 57.7 µM), inactives show top-dose activity, negative = inhibition, usual class: inhibitors; hit rate 0.39% among 280,000; note: nearly all actives have a fitted effect of over 55% in size
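Compound effects on tau fibrillization are measured by Alexa 594 fluorescence polarization (ex 555, em 632 nm). K18 P301L tau is used at 15 uM with 0.24 uM labeled tracer, and 20 uM heparin induces aggregation over 6 hr at 37 C.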
Tau fluor counter = Counterscreen qHTS for Inhibitors of Tau Fibril Formation, Fluorescence Polarization. tau K18 P301L Alexa594 fluorescence, heparin fibrillization. hit rate 0.93% among 280,000. Potency, µM (highest dose often 57.7 µM), for inactives: top-dose activity change, negative = decrease; note: nearly all actives have a fitted effect of over 55% in size
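Human tau K18 P301L (15 uM unlabeled, 0.24 uM Alexa 594-labeled) in 100 mM sodium acetate pH 7 with 20 uM heparin, 6 hr at 37 C. ThT 30 uM added, 1 hr ambient; Alexa 594 FP and total fluorescence read at 555/632 nm.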
VDR inh = Inhibitors of the vitamin D receptor (VDR): qHTS; VDR-SRC2-3 peptide fluorescence polarization, 2 h; Potency, µM, without a hit: max response, negative = inhibition, hits mostly inhibitors; hit rate 0.93% among 400,000
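Fluorescence polarization assay measuring small-molecule disruption of VDR binding to the coregulator peptide SRC2-3. Compounds were pin-transferred (23 nl) into the reagent mix and incubated 2 h at room temperature before reading.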
Active calls of the source: *; ? = inconclusive; nt = no result shown; [ ] = another dose, or the depositor's remark. Calls come from the whole dose curve; as a rule, active = well fitted curve in the direction sought with a large enough effect; inconclusive = small, poorly fitted or top-dose-only effect, or another doubt; inactive = no such curve, though single readings can be large; an effect the other way counts as inactive or inconclusive. Unless noted, % is set by controls: 0 for no effect and ±100 for the full control effect; potency is the fitted concentration of half-maximal effect.

SMILES	Sfp inh	Tau ThT inhib	PLK1 PBD inh	Tau FP inhib	Tau fluor counter	VDR inh
c1coc(-c2nc(-c3ccco3)c(-c3ccco3)nc2-c2ccco2)c1	35µM*	7.9µM*	12µM*	11µM*	?	40µM*
Cc1ccc(S(=O)(=O)N2C[C@H]3C(=O)C[C@@H](c4cccc(Cl)c4)N(S(=O)(=O)c4ccc(C)cc4)[C@H]3C[C@H]2c2ccc(Cl)cc2)cc1	nt	nt	-1%	nt	nt	nt
O=C(Nc1ccccc1)c1c(F)cccc1F	9%	-2%	0%	9%	-5%	-5%
COc1ccc(C(=O)NCc2oc(-c3ccccc3)cc2C(=O)O)cc1	25µM*	3%	-11%	4%	3%	-19%
COc1ccc(/C=C2\CC/C(=C\c3ccc(OC)c(OC)c3)C2=O)cc1OC	-20%	?	-11%	11%	-11%	?
CCOc1cc(-c2nc(-c3ccc(-c4ccc(C)cc4)nc3OC)no2)cc(OCC)c1OCC	nt	?	nt	-3%	-5%	13%
COc1cc(OC)c(N(C)C(=O)c2c(C)oc3ncn(CC(C)C)c(=O)c23)cc1Cl	nt	-4%	nt	-2%	-5%	9%
CCC(CC)C(=O)Nc1nc2c(s1)CC(C)CC2 (stereo not drawn)	nt	-2%	nt	0%	-8%	12%
COc1ccc(C2CC(=O)N3CN(Cc4ccco4)CSC3=C2C#N)cc1 (stereo not drawn)	1.4µM*	25µM*	27µM*	?	-23%	28µM*
CCc1cccc(C)c1NC(=O)c1cnn(-c2ccc(F)cc2)c1-n1cccc1	nt	-4%	nt	-2%	-4%	12%
CCn1nnnc1NCc1ccc(N2CCCC2)cc1	?	-17%	3.8µM*	-1%	-16%	?
C=CCN(Cc1ccc(OC)c(OC)c1)C(=O)c1cc2cc(F)ccc2[nH]1	2%	nt	-2%	nt	nt	1%
COc1ccc(NC(=O)Cn2c(=O)n(Cc3ccccc3OC)c(=O)c3cccnc32)cc1Cl	nt	20%	nt	25µM*	-27%	4%
Cc1ccc(S(=O)(=O)N2C[C@H]3C(=O)C[C@@H](c4cccs4)N(S(=O)(=O)c4ccc(C)cc4)[C@H]3C[C@H]2c2ccccc2)cc1	nt	nt	-11%	nt	nt	nt
CN(C)CCCN(C(=O)c1cc(-c2cccs2)nc2ccccc12)c1nc2ccc(F)cc2s1	50µM*	nt	0%	nt	nt	14%
O=C(CC1CS(=O)(=O)CC1CC(=O)Nc1ccc2c(c1)OCCO2)Nc1ccc2c(c1)OCCO2 (stereo not drawn)	22µM*	6%	-29%	-7%	-11%	?
CN(C)c1ccc(N=Nc2ccccc2C(=O)OCC(=O)NCC2CCCCC2)cc1	?	1.8µM*	-7%	?	14%	-22%
Cc1ccc2nc(-c3ccco3)c(Cc3ccccc3)n2c1	nt	nt	-14%	nt	nt	nt
COc1ccc2nc(/C=N/NC(=O)[C@@H]3CCCN3C(=O)OC(C)(C)C)ccc2c1	89µM*	-11%	0%	6%	-10%	-2%
COc1ccccc1NC(=O)Cn1c(=O)n(Cc2cccs2)c(=O)c2cccnc21	nt	22%	nt	6%	-1%	3%
COC(=O)c1cc(Cl)c(NC(=O)c2ccc(C(C)(C)C)cc2)cc1OC	14µM*	?	2%	9%	-10%	-8%
COC(=O)c1ccc(C(=O)O)nc1	79µM*	0%	-8%	0%	-1%	-6%
Nc1[nH]c(=O)[nH]c(=O)c1N=Nc1ccc(C(=O)O)cc1	-13%	nt	2%	nt	nt	7%

High-throughput results (PubChem BioAssay)
